Test [1] has as its target D(1A) dopamine receptor (Homo sapiens) (UniProt P21728). The test can be described thus: HTS Assay for Allosteric Agonists of the Human D1 Dopamine Receptor: Primary Screen for Antagonists (AID 488983).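 Also: calcium flux response to an EC80 dopamine challenge measured with no-wash dye; nearly all actives have a fitted effect of over 65% in size.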 Also: potency is read from the fitted curve at half-maximal effect. In short, it runs like this:
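In this primary screen, compounds are applied to calcium-dye-loaded HEK293 T-REx cells with force-coupled D1 expression induced overnight at 30 C. An EC80 of dopamine follows the 180 s compound phase, and calcium is monitored for a further 180 s.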

Test [2] can be described thus: Validation screen for small molecules that induce genotoxicity in human embryonic kidney (HEK293T) cells expressing luciferase-tagged ELG1 (AID 493106). A digest of the protocol: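 In this validation screen, increased ELG1-luciferase signal flags compounds causing genetic stress. HEK293T reporter cells are treated 16 hr (37 °C, 5% CO2), developed with ONE-Glo for 30 min at room temperature, and imaged on a CCD-based reader.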

Test [3] in a line: Nrf2 qHTS screen for inhibitors: Validation (AID 493153; active = well fitted inhibition curve with a large enough effect in the main read-out, with a control signal flat, not every such curve was filed as active). To be noted: Potency: luciferase luminescence; viability change: measured here: cytotoxicity max response. A digest of the protocol: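 In this counterscreened reporter format, each well gives two signals: CellTiter-Fluor fluorescence for cytotoxicity and ARE-luciferase luminescence for Nrf2 function. A549 ARE_Fluc cells in 5% FBS OPTI-MEM were exposed to compound titrations for 18-24 h.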

A short description of test [4]: qHTS for Inhibitors of Cell Surface uPA Generation: Validation Assay (AID 493164).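 Also: RAW 264.7 macrophage cells exposed to compound for 18 h.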 In short, it runs like this:
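Compounds are titrated over seven points (2.45 nM–38.3 uM final) onto pre-plated RAW 264.7 cells and incubated for 18 h. Retained intracellular ATP, measured with ATP-Lite, indicates blocked lethal factor entry.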

In test [5] the target is ATP-dependent 6-phosphofructokinase (Trypanosoma brucei brucei) (UniProt O15648). The test can be described thus: qHTS Assay to Find Inhibitors of T. brucei phosphofructokinase: hit validation (AID 492961). Also: potency is read from the fitted curve at half-maximal effect. In short, it runs like this:
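Luminescence from ADP-Glo reports ADP generated as T. brucei PFK (1.25 nM) phosphorylates 0.5 mM fructose-6-phosphate using 0.1 mM ATP. Reactions ran 45 min at room temperature, pH 8.0.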
A general note: qHTS replaces the single test concentration by a dilution series.

Test [6] concerns the target ATPase family AAA domain-containing protein 5 (Homo sapiens) (UniProt Q96QE3). The test can be described thus: Validation screen for small molecules that inhibit ELG1-dependent DNA repair in human embryonic kidney (HEK293T) cells expressing luciferase-tagged ELG1 (AID 493107). Also: nearly all actives have a fitted effect of over 70% in size. Also: potency is read from the fitted curve at half-maximal effect. In short, it runs like this: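 Compounds reducing 5-fluorouridine-driven ELG1-luciferase signal in HEK293T cells were scored; exposure lasted 16 hr at 37 °C with luminescence detected via ONE-Glo.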

In test [7] the target is Thyrotropin-releasing hormone receptor (Homo sapiens) (UniProt P34981). The test can be described thus: qHTS for Small Molecule Agonists and Allosteric Enhancers of Human TRH Receptor: Validation Screen for Agonists (AID 493127;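 active = calcium activation more than 3 SD above the typical response in the agonist read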;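 also: intracellular calcium rise by fluo-8 fluorescence before TRH EC20 addition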). The settings on record: TRH receptor agonist cell assay; at 2 µM; stronger effect = higher value. A digest of the protocol:
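Kinetic fluorescence assay of agonist-induced calcium release: overnight-plated TRHR cells, room-temperature fluo-8 loading, baseline then compound addition with per-second reads.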

Test [8] addresses Galactokinase (Homo sapiens) (UniProt P51570). Kind of test: qHTS Validation Assay for Inhibitors of Human Galactokinase (GALK) (AID 493189). A digest of the protocol:
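Enzyme activity is inferred from ATP consumption: human GALK phosphorylates galactose (100 uM) using 35 uM ATP for 1 h at room temperature, and luciferase-based Kinase-Glo Plus reports unconsumed ATP.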

Test [9] deals with Tyrosyl-DNA phosphodiesterase 1 (Homo sapiens) (UniProt Q9NUW8). Kind of test: Confirmation Assay for Inhibitors of Tyrosyl-DNA Phosphodiesterase (TDP1) (AID 489007). Also: potency is read from the fitted curve at half-maximal effect; nearly all actives have a fitted effect of over 40% in size. The settings on record: recombinant human TDP1 enzymatic activity, dose-response. A digest of the protocol:
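Loss of AlphaScreen signal reports Tdp1 cleavage of a dual-labelled DNA substrate. Conditions: 1 nM E. coli-derived enzyme, 15 nM substrate, 15 min compound preincubation, 5 min reaction, 10 min bead incubation, all at room temperature.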

Test [10] has as its target D(1A) dopamine receptor (Homo sapiens) (UniProt P21728). Kind of test: HTS Assay for Allosteric Agonists of the Human D1 Dopamine Receptor: Primary Screen for Potentiators (AID 488982). In short, it runs like this:
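Tetracycline-induced HEK293 Trex D1 cells with forced coupling to calcium, loaded with no-wash calcium dye; kinetic fluorescence read 180 s after compound addition for agonism, then a further 180 s after an EC20 dopamine challenge for potentiation.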

Results filed as inconclusive are left out. A call without a number means that no potency is given here. Active and inactive are the calls of the source. Unless noted, calls follow the shape of the dose curve; as a rule, active = well fitted curve in the direction sought with a large enough effect; inconclusive = small, poorly fitted or top-dose-only effect, or another doubt; inactive = no such curve, though single readings can be large; an effect the other way counts as inactive or inconclusive.

Chain of Thyrotropin-releasing hormone receptor (Homo sapiens) (P34981 whole entry, looked up): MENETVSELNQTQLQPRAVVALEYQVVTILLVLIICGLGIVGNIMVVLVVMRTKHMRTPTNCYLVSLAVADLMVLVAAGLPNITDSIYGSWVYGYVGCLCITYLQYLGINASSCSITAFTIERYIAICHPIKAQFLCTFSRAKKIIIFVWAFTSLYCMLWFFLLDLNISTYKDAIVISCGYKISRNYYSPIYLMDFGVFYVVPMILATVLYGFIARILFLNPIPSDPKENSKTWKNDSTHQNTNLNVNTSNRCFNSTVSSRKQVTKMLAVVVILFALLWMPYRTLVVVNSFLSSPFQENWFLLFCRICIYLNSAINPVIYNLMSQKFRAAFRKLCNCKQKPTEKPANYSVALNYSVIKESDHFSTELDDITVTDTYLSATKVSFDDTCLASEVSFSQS
Chain of D(1A) dopamine receptor (Homo sapiens) (P21728 whole entry, looked up): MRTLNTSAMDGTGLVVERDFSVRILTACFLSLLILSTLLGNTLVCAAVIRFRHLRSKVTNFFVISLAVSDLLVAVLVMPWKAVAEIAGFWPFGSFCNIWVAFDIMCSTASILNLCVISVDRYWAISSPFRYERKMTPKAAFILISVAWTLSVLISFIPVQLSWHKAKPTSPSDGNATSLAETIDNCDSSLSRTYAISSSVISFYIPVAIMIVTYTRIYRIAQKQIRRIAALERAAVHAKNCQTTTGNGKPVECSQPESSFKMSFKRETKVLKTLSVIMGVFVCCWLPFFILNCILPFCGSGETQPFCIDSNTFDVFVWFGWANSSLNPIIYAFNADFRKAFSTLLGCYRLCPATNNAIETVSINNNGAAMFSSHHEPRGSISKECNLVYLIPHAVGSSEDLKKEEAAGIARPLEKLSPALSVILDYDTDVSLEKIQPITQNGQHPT
Chain of Galactokinase (Homo sapiens) (P51570 whole entry, looked up): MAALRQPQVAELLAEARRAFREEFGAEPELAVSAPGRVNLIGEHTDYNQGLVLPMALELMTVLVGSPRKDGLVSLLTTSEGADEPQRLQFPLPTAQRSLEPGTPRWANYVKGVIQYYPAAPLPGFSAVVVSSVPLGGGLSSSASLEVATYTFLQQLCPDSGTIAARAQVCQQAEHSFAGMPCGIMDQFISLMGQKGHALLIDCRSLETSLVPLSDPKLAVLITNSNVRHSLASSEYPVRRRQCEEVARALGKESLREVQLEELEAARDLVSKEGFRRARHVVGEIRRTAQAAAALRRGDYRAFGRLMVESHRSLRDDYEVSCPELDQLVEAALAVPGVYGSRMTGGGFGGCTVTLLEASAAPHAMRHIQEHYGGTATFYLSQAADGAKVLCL
Chain of ATP-dependent 6-phosphofructokinase (Trypanosoma brucei brucei) (O15648 whole entry, looked up): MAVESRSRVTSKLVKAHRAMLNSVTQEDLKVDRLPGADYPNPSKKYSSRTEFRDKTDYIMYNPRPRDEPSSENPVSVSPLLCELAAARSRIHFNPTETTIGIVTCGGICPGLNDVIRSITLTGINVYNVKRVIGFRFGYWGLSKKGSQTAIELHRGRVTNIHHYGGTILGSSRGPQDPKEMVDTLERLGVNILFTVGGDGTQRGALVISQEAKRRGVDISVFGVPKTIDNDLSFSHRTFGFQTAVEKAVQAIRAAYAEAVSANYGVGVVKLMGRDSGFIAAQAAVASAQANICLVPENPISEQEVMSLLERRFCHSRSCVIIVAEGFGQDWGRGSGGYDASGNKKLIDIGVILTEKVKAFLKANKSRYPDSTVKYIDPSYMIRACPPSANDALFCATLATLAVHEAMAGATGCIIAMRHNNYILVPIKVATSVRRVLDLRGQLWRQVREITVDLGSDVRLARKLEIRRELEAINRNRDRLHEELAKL
Chain of ATPase family AAA domain-containing protein 5 (Homo sapiens) (Q96QE3 whole entry, looked up, the tested form may be a part): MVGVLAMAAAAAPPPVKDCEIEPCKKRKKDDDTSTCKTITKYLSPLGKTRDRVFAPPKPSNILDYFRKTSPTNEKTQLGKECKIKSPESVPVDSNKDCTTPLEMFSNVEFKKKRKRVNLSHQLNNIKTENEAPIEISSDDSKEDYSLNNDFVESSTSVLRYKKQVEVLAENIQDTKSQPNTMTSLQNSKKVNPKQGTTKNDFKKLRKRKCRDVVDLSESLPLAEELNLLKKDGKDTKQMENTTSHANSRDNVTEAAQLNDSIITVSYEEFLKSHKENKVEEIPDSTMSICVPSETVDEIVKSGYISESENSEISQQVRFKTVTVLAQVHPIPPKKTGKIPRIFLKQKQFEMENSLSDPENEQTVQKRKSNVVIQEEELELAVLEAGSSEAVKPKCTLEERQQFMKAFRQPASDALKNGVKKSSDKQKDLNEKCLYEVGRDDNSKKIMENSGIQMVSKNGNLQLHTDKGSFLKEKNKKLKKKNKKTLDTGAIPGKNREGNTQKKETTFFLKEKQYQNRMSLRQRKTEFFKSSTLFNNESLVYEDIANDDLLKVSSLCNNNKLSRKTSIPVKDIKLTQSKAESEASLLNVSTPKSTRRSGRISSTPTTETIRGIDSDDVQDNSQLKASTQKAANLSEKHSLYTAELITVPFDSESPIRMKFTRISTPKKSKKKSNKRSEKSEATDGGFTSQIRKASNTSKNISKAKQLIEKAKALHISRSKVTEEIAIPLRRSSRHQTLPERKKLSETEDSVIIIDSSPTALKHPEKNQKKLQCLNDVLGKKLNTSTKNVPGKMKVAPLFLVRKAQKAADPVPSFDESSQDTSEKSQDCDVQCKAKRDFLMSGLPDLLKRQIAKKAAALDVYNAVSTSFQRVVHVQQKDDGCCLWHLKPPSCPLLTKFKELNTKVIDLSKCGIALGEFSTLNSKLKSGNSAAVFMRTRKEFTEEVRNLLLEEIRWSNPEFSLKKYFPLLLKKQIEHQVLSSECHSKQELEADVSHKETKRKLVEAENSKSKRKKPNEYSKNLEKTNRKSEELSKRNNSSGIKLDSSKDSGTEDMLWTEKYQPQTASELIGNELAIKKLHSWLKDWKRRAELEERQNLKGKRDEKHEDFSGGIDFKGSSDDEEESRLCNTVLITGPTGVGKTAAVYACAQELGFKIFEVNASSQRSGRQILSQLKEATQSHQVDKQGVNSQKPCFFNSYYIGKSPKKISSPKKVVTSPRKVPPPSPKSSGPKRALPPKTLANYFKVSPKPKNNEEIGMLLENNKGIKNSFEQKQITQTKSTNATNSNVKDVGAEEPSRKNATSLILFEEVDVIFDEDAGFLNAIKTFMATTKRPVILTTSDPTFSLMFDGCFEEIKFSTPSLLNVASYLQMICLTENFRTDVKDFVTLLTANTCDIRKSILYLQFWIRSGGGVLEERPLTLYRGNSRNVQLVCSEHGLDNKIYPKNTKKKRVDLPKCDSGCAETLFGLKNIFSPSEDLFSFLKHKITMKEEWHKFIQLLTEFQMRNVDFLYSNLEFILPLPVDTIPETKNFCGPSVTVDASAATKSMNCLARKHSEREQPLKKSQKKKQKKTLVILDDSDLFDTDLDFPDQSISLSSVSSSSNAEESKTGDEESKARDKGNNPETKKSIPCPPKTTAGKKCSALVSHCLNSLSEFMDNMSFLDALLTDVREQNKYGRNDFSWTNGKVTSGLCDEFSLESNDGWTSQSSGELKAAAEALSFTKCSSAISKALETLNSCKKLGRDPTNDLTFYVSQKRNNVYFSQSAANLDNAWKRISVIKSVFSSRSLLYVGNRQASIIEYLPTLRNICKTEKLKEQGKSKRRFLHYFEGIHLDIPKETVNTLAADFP
Chain of Tyrosyl-DNA phosphodiesterase 1 (Homo sapiens) (Q9NUW8 whole entry, looked up): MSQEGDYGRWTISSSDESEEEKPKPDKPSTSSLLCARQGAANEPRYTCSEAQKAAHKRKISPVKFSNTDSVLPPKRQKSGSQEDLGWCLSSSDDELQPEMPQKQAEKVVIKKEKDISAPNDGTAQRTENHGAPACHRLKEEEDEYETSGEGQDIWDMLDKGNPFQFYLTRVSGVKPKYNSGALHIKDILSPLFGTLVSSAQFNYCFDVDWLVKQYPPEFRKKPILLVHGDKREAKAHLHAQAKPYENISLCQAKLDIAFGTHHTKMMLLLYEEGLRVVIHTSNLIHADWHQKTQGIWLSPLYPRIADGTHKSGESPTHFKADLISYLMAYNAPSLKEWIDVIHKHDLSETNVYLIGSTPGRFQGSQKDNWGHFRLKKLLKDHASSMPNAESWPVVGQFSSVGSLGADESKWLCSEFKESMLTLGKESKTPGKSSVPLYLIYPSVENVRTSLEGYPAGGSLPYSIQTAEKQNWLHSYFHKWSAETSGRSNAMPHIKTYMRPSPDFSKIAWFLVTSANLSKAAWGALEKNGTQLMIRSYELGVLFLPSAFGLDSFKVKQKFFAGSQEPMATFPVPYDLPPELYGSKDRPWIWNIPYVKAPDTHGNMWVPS

As for `CC(=O)OCC1=C(C(=O)O)N2C(=O)[C@@H](NC(=O)CCC[C@@H](N)C(=O)O)[C@H]2SC1`, the Potency entry in test [1], in [2] and in test [3] was “inactive” in each case. In addition, the viability change in test [3] was determined as 1.57%. In [4], the molecule was called inactive.

Turning to `S=C=S`, the Potency result in test [5] is “inactive”.

On to `CCCCNCC(O)c1ccc(O)cc1` (configuration not stated), for which, in test [5], the Potency entry was “inactive”.

For the molecule `O=[N+]([O-])c1ccccc1`, the Potency result in test [5] is “inactive”.

On to `OCc1cnc[nH]1`, for which the Potency result in test [1], in [2], in [6] and in test [3] was “inactive” each time. Besides, the activation in [7] is 1% (inactive). Besides, the viability change in test [3] came out at 1.78%. Besides, the molecule was called inactive in test [4] and in test [8].

Take `C[C@H]1CC[C@@H]2[C@@H](C)[C@H]3[C@H](C[C@H]4[C@@H]5CC=C6CC(O[C@@H]7O[C@H](CO)[C@H](O)[C@H](O[C@@H]8O[C@H](CO)[C@@H](O)[C@H](O)[C@H]8O)[C@H]7O[C@H]7O[C@@H](C)[C@H](O)[C@@H](O)[C@H]7O)CC[C@]6(C)[C@H]5CC[C@]34C)N2C1` (some centres not stated): the Potency entry in test [5] was “inactive”.

Take `O=c1[nH]cc(N(CCCl)CCCl)c(=O)[nH]1`: in test [5], the Potency result was “inactive”.

`ClC=C(Cl)Cl`: the Potency result in test [5] is “inactive”.

For the molecule `CCCN(CCC)CCc1c[nH]c2ccc(C(N)=O)cc12`, the Potency entry in [1], in [2], in test [6] and in test [3] was “inactive” in each case. In addition, the activation in test [7] is 0% (inactive). For the same molecule, in test [3], the viability change turned out to be 1.24%. Moreover, the outcome in test [4] and in [8] was inactive.

On to `O=c1[nH]c(=O)n(Cl)c(=O)n1Cl`, for which the Potency entry in [5] is “inactive”.

With `CCC1(c2ccccc2)C(=O)NC(=O)N(C)C1=O` (configuration not stated), in [5], the Potency result is “inactive”.

For `c1cc2c(c(NC3=NCCN3)c1)CCCC2`, the Potency entry in [5] is “inactive”.

`CC(=O)O[C@H]1CC[C@H]2[C@@H]3CCC4=CC(=O)CCC4=C3C=C[C@]12C`: the Potency result in test [5] was “inactive”.

Consider `[O]=[Cr](=[O])([OH])[O][Cr](=[O])(=[O])[OH]`, for which the Potency in test [9] was 4.47 µM (active).

For `C[C@@H](Cc1ccccc1)NCCC(c1ccccc1)c1ccccc1`, the Potency result in test [5] was “inactive”.

Regarding `NNC(=O)c1ccc(O)cc1`, the Potency entry in [1], in [2] and in test [3] was “inactive” throughout. In addition, the activation in test [7] is 0.375% (inactive). In addition, in test [3], the viability change was 6.63%. The outcome in [4] and in test [8] was inactive.

In the case of `CCCCCCC(C)(C)c1ccc([C@@H]2C[C@H](O)CC[C@H]2CCCO)c(O)c1`, the Potency entry in [1], in [2] and in test [3] was “inactive” in each case. Moreover, the Potency in [6] was 16.4 µM (active). In test [7], the activation is 1.06% (inactive). Further, the viability change in [3] was 3.03%. Also, the call in test [4] and in test [8] was inactive.

For the molecule `C=CCN=C=S`, in test [5], the Potency result was “inactive”.

For `N#CC1(N2CCCCC2)CCCCC1`, in test [5], the Potency result was “inactive”.

Regarding `COc1ccc2c(c1)/C(=C/c1cnc[nH]1)C(=O)N2`, the Potency result in [10] is “inactive”. The activation in test [7] was 0.562% (inactive). For the same molecule, the result in test [4] and in test [8] was inactive.

Regarding `[O]=[Cd]`, the Potency entry in [5] is “inactive”.

Take `CC(C)CCON=O`: the Potency result in [5] was “inactive”.

On to `Clc1ccccc1Cl`, for which, in test [5], the Potency entry is “inactive”.

For the molecule `C#CC(C)(O)CC` (configuration not stated), the Potency result in [5] was “inactive”.

Turning to `CCC1(CC)C(=O)NC(=O)N(C)C1=O`, in test [5], the Potency entry was “inactive”.

In the case of `COc1ccc2c3c1O[C@H]1C(=O)CC[C@H]4[C@@H](C2)N(C)CC[C@]314`, the Potency entry in test [5] is “inactive”.

Regarding `CNC1(c2ccccc2Cl)CCCCC1=O` (configuration not stated), the Potency entry in test [5] is “inactive”.

Consider `C[C@H]1CCC[C@H](O)CCCCCc2cc(O)cc(O)c2C(=O)O1`, for which, in [5], the Potency entry was “inactive”.

Take `C=CCN1CC[C@]23c4c5ccc(O)c4O[C@H]2[C@@H](O)C=C[C@H]3[C@H]1C5`: the Potency entry in test [5] is “inactive”.

Turning to `O=C(OCCN1CCCCC1)C(O)(c1ccccc1)c1ccccc1`, the Potency entry in test [5] was “inactive”.

As for `O=C(O)C(Cl)(Cl)Cl`, in test [5], the Potency result was “inactive”.

For `N#CN`, in test [5], the Potency result was “inactive”.

As to `COC([CH2][Hg])CNC(=O)c1ccccc1OCC(=O)O` (configuration not stated), the Potency in [5] was 7.08 µM (active).

Consider `O=C1CCO1`, for which the Potency entry in test [5] was “inactive”.

Turning to `CCCN1CCc2cc(O)cc3c2[C@H]1Cc1ccc(O)c(O)c1-3`, the Potency in [1] is 0.631 µM (active). Moreover, the Potency entry in [2], in [6] and in [3] was “inactive” each time. The viability change in test [3] is -6.67%. Further, the outcome in test [4] was inactive.

For the molecule `COC1=CC=C2[C@H]3Cc4ccc(OC)c5c4[C@@]2(CCN3C)[C@H]1O5`, in [5], the Potency result was “inactive”.

On to `CNc1ccc2oc(C[C@H]3O[C@@]4(CC[C@H]3C)O[C@H]([C@H](C)C(=O)c3ccc[nH]3)[C@H](C)C[C@H]4C)nc2c1C(=O)O`, for which the Potency in test [6] was 13 µM (active).

For the molecule `CCN1C[C@@]2(COC)C3[C@@H](OC)C4[C@@H]1C3([C@@H]1C[C@]3(O)[C@H](OC(=O)c5ccccc5)[C@@H]1[C@]4(OC(C)=O)[C@@H](O)[C@@H]3OC)[C@H](OC)C[C@H]2O`, the Potency entry in test [6] was “inactive”.

These data come from PubChem BioAssay (NCATS).
